Data taken from the supplement of paper PMC11732987, “Enantioselective OTUD7B fragment discovery through chemoproteomics screening and high-throughput optimisation” (Communications Chemistry, 2025).

Assays:
Test in all cases: log2 ratio of Biotin-Ahx-Ub-VS probe labelling (fragment/DMSO); higher = less target engagement (more negative = stronger competition), active = hit call of the paper (q ≤ 0.05, log2 ratio ≤ -1)
Conditions in all cases: compound concentration: 200 uM; treatment time: 3 h
USP19 = target: T1, USP19 (UniProt O94966)
T1 sequence (whole entry): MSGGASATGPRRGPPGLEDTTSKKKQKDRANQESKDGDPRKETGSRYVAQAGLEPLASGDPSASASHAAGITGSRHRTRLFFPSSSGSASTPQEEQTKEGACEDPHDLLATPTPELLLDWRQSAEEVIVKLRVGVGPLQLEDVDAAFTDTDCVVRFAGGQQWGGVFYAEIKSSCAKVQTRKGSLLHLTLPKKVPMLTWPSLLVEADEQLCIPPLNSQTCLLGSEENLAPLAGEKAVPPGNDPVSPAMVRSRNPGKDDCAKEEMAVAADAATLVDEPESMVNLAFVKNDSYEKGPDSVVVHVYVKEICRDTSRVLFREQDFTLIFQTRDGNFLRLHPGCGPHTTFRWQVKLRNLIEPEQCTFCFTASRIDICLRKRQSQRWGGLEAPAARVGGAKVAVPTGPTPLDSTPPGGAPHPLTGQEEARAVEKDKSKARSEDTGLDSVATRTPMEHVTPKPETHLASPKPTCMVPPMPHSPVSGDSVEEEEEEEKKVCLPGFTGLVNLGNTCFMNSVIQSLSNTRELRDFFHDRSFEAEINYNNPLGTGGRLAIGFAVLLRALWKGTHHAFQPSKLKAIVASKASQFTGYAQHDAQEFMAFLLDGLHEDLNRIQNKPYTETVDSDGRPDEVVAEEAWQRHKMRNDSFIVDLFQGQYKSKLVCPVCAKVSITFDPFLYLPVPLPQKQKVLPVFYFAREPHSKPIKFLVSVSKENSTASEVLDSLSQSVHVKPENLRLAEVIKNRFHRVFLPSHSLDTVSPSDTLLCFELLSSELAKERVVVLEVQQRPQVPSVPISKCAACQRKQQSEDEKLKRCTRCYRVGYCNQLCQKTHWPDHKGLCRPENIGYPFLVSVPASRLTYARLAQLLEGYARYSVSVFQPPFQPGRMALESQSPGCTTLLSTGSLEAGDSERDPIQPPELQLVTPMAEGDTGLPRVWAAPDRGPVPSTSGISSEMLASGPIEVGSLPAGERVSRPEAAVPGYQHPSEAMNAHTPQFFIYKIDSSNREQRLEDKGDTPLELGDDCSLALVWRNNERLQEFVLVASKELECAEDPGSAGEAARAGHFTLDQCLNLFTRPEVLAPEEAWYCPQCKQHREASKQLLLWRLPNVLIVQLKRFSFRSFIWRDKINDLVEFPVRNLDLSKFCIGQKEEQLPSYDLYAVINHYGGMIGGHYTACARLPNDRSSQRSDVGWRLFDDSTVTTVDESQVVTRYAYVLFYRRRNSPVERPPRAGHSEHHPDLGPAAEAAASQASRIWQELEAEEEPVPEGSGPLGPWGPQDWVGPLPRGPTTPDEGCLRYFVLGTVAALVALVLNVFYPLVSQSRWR
How it was run: (§1)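 Triplicate samples of HEK293T lysate, 495 µg each, received fragment at 200 µM or vehicle for 3 h, followed by Biotin-Ahx-Ub-VS (0.5 µM final) for 1 h. After NeutrAvidin enrichment of labelled DUBs and LysC/trypsin digestion, peptides were run by diaPASEF LC-MS/MS. The values are average log2 fragment/vehicle ratios from global-median-normalised Spectronaut label-free quantities, tested by unpaired t-test on proteins having ≥2 unique peptides.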

USP22 = target: T2, USP22 (UniProt Q9UPT9)
T2 sequence (whole entry): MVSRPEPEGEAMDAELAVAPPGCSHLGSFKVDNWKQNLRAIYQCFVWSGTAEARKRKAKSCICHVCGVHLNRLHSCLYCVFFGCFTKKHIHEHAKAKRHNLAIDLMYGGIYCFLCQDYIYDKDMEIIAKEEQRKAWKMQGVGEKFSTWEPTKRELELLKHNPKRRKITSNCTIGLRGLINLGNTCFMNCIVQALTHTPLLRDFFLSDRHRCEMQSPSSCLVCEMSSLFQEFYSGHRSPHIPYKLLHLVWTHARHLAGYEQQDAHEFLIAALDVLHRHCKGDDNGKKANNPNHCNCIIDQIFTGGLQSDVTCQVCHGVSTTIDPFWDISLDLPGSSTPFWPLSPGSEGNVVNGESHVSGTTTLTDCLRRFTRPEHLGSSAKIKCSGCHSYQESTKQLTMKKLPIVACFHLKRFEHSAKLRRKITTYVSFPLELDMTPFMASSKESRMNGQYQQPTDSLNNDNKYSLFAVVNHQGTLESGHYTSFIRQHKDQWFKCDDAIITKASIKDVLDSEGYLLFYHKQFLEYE
How it was run: as §1

USP24 = USP24 (UniProt Q9UPU5)
How it was run: as §1

USP25 = target: T3, USP25 (UniProt Q9UHP3)
T3 sequence (whole entry): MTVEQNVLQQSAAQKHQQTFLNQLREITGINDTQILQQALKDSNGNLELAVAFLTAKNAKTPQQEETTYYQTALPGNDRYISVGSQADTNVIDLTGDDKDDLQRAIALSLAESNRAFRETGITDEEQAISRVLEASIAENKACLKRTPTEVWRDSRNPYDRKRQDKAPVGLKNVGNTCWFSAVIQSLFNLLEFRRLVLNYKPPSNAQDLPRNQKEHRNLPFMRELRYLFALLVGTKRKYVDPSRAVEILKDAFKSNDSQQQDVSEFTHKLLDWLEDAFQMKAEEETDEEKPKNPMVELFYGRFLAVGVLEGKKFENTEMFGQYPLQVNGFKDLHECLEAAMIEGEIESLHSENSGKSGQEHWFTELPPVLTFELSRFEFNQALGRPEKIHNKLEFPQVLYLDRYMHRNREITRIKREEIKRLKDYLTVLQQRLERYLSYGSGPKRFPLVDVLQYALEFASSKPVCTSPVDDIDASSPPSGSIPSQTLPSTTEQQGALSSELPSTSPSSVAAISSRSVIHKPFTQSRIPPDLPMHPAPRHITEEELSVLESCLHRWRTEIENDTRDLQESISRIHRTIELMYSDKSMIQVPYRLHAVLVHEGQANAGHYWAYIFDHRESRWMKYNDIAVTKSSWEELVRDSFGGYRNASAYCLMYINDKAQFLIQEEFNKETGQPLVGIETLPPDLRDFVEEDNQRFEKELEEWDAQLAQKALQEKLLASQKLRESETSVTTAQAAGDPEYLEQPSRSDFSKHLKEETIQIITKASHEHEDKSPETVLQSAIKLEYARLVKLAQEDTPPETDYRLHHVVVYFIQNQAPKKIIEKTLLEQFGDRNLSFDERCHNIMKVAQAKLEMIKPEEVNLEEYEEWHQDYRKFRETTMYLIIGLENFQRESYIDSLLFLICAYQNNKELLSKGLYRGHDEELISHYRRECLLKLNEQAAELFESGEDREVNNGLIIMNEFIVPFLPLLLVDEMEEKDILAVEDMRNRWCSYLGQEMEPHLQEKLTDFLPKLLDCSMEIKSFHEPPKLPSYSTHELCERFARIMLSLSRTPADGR
How it was run: as §1

USP28 = target: T4, USP28 (UniProt Q96RU2)
T4 sequence (whole entry): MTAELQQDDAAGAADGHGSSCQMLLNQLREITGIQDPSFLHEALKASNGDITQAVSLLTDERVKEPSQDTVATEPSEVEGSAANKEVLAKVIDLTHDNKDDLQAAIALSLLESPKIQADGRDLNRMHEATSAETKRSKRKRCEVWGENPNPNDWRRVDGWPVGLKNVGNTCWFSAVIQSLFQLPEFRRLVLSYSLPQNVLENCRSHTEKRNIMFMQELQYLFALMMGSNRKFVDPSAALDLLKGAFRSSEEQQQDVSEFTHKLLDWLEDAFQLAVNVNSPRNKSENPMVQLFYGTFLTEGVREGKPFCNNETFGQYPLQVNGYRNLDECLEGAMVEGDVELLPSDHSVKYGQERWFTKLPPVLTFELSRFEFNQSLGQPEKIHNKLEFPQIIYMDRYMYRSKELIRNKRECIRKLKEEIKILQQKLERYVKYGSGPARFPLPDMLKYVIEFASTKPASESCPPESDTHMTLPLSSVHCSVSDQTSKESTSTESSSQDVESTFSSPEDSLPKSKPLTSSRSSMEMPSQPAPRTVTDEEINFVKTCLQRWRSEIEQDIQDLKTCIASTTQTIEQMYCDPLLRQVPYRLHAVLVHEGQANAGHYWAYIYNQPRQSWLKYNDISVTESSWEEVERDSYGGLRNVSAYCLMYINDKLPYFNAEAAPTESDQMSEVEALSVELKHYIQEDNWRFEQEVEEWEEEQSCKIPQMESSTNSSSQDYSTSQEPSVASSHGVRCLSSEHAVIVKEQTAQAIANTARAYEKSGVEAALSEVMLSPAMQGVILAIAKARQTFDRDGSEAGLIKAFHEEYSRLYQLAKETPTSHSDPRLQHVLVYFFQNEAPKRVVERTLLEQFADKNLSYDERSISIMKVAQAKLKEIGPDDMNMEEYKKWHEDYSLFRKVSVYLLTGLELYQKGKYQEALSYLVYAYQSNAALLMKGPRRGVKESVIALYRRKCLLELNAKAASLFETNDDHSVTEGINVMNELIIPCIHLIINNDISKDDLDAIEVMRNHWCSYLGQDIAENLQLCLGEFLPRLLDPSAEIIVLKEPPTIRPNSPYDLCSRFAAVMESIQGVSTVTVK
How it was run: as §1

Measured: log2 ratio of Biotin-Ahx-Ub-VS probe labelling

USP24, sequence (Q9UPU5 whole entry): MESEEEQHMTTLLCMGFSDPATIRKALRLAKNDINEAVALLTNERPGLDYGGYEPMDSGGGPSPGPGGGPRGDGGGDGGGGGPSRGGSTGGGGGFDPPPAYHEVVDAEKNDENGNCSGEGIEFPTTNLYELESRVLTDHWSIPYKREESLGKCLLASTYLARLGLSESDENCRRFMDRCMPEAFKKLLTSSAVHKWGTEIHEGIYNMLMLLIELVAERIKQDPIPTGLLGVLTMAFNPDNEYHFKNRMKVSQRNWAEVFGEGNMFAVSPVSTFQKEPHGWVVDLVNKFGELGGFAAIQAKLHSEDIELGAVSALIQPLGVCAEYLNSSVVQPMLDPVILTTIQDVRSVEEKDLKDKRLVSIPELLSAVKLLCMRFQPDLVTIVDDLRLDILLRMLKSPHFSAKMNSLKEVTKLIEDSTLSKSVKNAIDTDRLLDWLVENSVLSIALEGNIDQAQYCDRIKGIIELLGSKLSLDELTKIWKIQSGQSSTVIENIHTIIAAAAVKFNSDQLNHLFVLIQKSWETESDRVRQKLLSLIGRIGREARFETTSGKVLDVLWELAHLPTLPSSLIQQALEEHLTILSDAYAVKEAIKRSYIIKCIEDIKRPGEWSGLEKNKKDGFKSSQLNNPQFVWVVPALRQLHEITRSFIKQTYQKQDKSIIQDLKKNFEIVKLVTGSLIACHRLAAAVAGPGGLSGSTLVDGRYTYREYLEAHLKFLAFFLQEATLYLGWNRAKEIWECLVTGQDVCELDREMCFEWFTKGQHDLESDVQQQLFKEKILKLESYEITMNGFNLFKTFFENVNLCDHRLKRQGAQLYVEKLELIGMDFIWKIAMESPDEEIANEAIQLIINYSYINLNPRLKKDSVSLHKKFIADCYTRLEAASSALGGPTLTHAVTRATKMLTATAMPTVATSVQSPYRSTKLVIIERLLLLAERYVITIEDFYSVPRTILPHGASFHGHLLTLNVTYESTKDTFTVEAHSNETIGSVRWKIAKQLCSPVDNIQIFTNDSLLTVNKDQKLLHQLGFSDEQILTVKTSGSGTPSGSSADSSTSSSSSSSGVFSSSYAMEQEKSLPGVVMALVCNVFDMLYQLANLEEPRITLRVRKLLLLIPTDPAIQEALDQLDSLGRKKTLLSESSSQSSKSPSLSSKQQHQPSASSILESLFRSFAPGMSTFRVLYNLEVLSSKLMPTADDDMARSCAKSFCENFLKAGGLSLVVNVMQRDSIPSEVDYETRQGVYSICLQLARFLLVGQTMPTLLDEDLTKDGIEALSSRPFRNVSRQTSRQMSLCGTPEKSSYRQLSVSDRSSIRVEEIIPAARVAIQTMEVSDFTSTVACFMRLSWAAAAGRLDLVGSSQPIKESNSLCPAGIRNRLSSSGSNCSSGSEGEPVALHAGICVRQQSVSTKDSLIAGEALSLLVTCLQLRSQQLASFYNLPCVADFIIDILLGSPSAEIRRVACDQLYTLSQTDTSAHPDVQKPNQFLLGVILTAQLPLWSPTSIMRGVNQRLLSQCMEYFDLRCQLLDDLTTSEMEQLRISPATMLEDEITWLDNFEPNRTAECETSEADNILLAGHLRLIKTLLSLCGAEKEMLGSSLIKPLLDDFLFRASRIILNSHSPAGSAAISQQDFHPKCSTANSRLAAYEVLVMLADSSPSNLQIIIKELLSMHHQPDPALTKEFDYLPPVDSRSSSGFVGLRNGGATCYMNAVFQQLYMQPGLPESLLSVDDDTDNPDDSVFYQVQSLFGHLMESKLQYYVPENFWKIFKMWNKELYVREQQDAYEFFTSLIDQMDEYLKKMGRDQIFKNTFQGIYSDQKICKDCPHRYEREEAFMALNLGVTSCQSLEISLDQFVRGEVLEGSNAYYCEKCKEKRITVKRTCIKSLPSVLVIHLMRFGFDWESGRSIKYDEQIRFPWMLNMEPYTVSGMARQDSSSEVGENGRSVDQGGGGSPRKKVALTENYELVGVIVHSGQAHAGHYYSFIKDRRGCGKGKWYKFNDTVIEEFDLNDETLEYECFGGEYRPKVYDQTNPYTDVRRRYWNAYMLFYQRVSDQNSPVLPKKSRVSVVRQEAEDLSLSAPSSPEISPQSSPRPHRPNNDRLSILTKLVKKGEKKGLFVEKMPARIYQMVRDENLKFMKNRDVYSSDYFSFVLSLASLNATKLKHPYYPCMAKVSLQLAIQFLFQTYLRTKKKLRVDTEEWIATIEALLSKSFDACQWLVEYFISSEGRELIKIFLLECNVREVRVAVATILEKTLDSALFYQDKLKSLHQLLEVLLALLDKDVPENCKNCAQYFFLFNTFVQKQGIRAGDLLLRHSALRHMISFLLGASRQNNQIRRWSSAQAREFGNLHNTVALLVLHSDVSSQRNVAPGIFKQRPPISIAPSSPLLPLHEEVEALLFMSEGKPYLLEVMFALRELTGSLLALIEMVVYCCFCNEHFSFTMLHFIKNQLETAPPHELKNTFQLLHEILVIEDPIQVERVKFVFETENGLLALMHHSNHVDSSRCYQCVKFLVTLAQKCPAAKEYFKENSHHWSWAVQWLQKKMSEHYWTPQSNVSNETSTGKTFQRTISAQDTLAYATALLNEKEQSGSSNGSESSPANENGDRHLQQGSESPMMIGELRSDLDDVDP

Cl.O=C(CCl)N1CCCC(c2ncc[nH]2)C1 (stereo not given)
inactive: USP19 -0.0532 | USP22 0.0588 | USP24 -0.108 | USP25 -0.511 | USP28 -0.212
